# In all, about 64,000 compounds went through this assay and about 2,200 (3.4%) were called active.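 Rule for the calls: active = calcium fluorescence response, raw or row-and-column corrected B-score, differing from the plate sample mean either way at a set confidence level, mostly lower; inactive = the rest.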 The list comes from a sample in which actives are over-represented; it also holds similar structures and randomly drawn compounds.
# Target: Muscarinic acetylcholine receptor M1 (Rattus norvegicus) (UniProt P08482)
# Sequence (P08482 whole entry, looked up): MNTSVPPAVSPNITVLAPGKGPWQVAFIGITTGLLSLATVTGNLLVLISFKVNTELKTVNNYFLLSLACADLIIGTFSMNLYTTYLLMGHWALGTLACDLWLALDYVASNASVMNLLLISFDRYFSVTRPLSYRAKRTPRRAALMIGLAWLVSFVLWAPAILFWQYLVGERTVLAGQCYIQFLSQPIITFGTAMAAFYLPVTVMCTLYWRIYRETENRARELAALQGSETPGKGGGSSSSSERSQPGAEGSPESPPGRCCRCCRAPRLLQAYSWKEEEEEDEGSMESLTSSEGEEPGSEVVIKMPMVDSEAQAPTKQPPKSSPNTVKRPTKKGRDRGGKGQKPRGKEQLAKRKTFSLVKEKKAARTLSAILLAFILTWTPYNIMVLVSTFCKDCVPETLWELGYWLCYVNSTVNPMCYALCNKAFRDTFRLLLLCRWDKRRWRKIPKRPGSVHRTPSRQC
# Assay: blocks the rat M1 muscarinic receptor response to acetylcholine (AID 628)
# Settings: CHO-M1 cells, Fluo-4 calcium, ACh EC80 antagonist mode; at 10 µM; hits give low values
row,SMILES,B-score
1,O=C(NCCc1ccc(Cl)cc1)C1CC(=O)N(C2CCCCC2)C1 (stereo not drawn),-0.27 (inactive)
2,Cc1cc(NCc2ccco2)n2c(nc3ccccc32)c1C#N,0.838 (inactive)
3,CCCOc1ccc(C2c3c(oc4cc(C)c(C)cc4c3=O)C(=O)N2CCCN2CCOCC2)cc1 (stereo not drawn),-2.07 (inactive)
4,O=C(Nc1cccc(NC(=O)N2CCN(c3ccccc3)CC2)c1)N1CCN(c2ccccc2)CC1,-3 (active)
5,COc1ccc(-c2nc3n(c2Br)CCC3)cc1,0.807 (inactive)
6,O=S(=O)(c1cccc(-c2nnc(SC(F)F)n2-c2ccccc2)c1)N1CCCCC1,0.56 (inactive)
7,O=C(c1cccs1)N1CCCC(c2nc(-c3ccc(F)cc3)no2)C1 (stereo not drawn),-1.27 (inactive)
8,CC(NC(=O)Nc1ccccc1)c1ccccc1 (stereo not drawn),0.2 (inactive)
9,CCOc1ccc(C(=O)Nc2cc(OC)ccc2OC)cc1,0.223 (inactive)
10,Cc1ccc(-c2noc(CN3CCN(Cc4ccccc4)CC3)n2)cc1,-0.779 (inactive)
11,O=C(CC(Cc1ccccc1)C(=O)O)NCCc1ccc2c(c1)OCO2 (stereo not drawn),-0.392 (inactive)
12,O=C(Nc1cccc(F)c1)c1ccc(S(=O)(=O)N2CCCC2)cc1,-0.622 (inactive)
13,CC1CN(c2cc(=O)n(-c3cccc(Br)c3)c(=O)[nH]2)CC(C)O1 (stereo not drawn),-0.299 (inactive)
14,O=C(COc1ccc(Cl)cc1)Nc1ccccc1CO,0.609 (inactive)
15,CCCCCCOC(=O)NCC(O)c1ccccc1 (stereo not drawn),0.126 (inactive)
16,Cc1ccsc1-c1nc(CSCC(=O)NCCN2CCCC2)c(C)o1,-4.42 (active)
17,Cc1cc2cc(CN(Cc3cccs3)Cc3nnnn3CC3CCCO3)c(=O)[nH]c2cc1C (stereo not drawn),-0.714 (inactive)
18,COCCCNC(=O)Cn1cc(C(=O)C2CC2)c2ccccc21,1.18 (inactive)
19,O=C(c1ccc(-n2cnnn2)cc1)N1CCN(C(c2ccccc2)c2ccccc2)CC1,-10.9 (active)
20,N#Cc1c2c(c(-c3ccccc3)[nH]c1=O)CCCC2,-0.0345 (inactive)
21,COc1ccc(S(=O)(=O)Nc2c(C)n(C)n(-c3ccccc3)c2=O)cc1,2.26 (active)
22,Cc1cc(NC(=O)CSCc2nc(-c3cccc(Cl)c3)oc2C)no1,0.32 (inactive)
23,O=C(c1cnn2ccccc12)N1CCc2ccccc21,-0.297 (inactive)
24,COc1cccc(-c2nnc(N(C)C(=O)c3ccno3)s2)c1,0.344 (inactive)
25,O=C(Nc1cccnc1)c1ccc2c(c1)OCO2,-0.335 (inactive)
26,Cn1c(=O)[nH]c(=O)c2c1nc(CN1CCN(c3ccccc3F)CC1)n2CCc1ccccc1,-0.0585 (inactive)
27,O=C(NCc1ccc(Cl)cc1)c1cc2c(nc3sccn32)s1,-0.593 (inactive)

row,SMILES,B-score
1,OC(COc1ccc2ccccc2c1)CN1CCOCC1 (stereo not drawn),-0.165 (inactive)
2,O=C(CCn1c(=O)[nH]c2ccccc2c1=O)NCCCN1CCN(c2cccc(Cl)c2)CC1,-1.14 (inactive)
3,CC(=O)c1c(N)n(C)c(=O)n(C)c1=O,0.343 (inactive)
4,CCOC(=O)c1c(C)n(C)c2ccc(OC)c(NC(=O)CN3CCC4(CC3)OCCO4)c12,-0.00466 (inactive)
5,CC(=O)NCC(=O)N(C)C(C(=O)Nc1ccc2c(c1)OCCO2)c1ccccc1 (stereo not drawn),0.158 (inactive)
6,CC(C)NS(=O)(=O)c1ccc(NC(=O)c2cccnc2)cc1,1.03 (inactive)
7,Cc1cc(C(=O)COC(=O)c2cccs2)c(C)n1-c1c(C)n(C)n(-c2ccccc2)c1=O,-1.28 (inactive)
8,Cc1ccc(S(=O)(=O)N2CCC(C(=O)N[C@@H](C)C(=O)NCc3ccccc3)CC2)cc1,0.328 (inactive)
9,Cc1ccc2nc(NC3=NCN(CCc4ccccc4)CN3)nc(C)c2c1,-5.98 (active)
10,CCOc1ccccc1NC(=O)C1CCC(CNc2c(N3CCOCC3)c(=O)c2=O)CC1 (stereo not drawn),0.744 (inactive)
11,Cc1ccc(-c2ccc(=O)n(CC(=O)NCCCN3CCCCC3)n2)cc1,-0.074 (inactive)
12,O=C(CCS(=O)(=O)c1ccccc1)Nc1nc2c(s1)CCCC2,1.02 (inactive)
13,CC(=O)OC(C)C[N+](C)(C)C (stereo not drawn),-11.2 (active)
14,Cc1ccc2oc(=O)c3cnn(CC(=O)N4CCN(c5ccccn5)CC4)c3c2c1,0.00225 (inactive)
15,Cc1ccc(N2CCN(S(=O)(=O)c3ccc(F)cc3)CC2)c(C)c1,1.98 (active)
16,CCOc1cc(C(=S)N2CCOCC2)ccc1O,-0.148 (inactive)
17,CC12CN(Cc3ccccc3)CC(C)(CN(Cc3ccccc3)C1)C2=NO,-8.41 (active)
18,Cc1nc2c(-c3ccc(F)cc3)c(C)nn2c(C)c1CCC(=O)N1CCN(c2ccccn2)CC1,-2.78 (active)
19,CCS(=O)(=O)n1nc(-c2ccc(OC)cc2)nc1SC,0.364 (inactive)
20,CC(=O)c1c(N2CCOCC2)nc(=S)n(-c2cc(C)ccc2C)c1C,-0.429 (inactive)
21,Cc1ccc(NC(=O)N2CCC(C(=O)NCc3ccc(F)cc3)CC2)cc1,0.137 (inactive)
22,CCCCN=C(N)/C(C(=O)OCC)=C(\O)c1ccc(OC)cc1,0.0185 (inactive)
23,O=S(=O)(c1ccc(OCC(O)CN2CCN(c3ccccc3Cl)CC2)cc1)N1CCOCC1 (stereo not drawn),-1.73 (active)
24,O=C(NCCCCO)C(F)(F)C(F)(F)C(F)(F)C(=O)NCCCCO,0.234 (inactive)
25,CC(C)(C)c1cc(CN2CCN(CCC#N)CC2)cc(C(C)(C)C)c1O,-3.57 (active)
26,CC(=NC1CCN(Cc2ccccc2)CC1)c1c(O)[nH]c(=O)[nH]c1=O,-1.22 (inactive)
